Compounds with a hit are over-represented: about 3.4% of the library has one in this group of screens.
GPR151 activ – activates the human receptor GPR151 | activation, % at 11.2 µM | actives 1% (n = 650,000) | AID 1508602 | PathHunter beta-arrestin GPR151 cells, luminescence; in the data active = activation above about 4.9%;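 note: 0% = median of compound wells and 100% = cells with positive control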
TEAD-YAP inh – TEAD-YAP interaction inhibition; actives 1.4% (n = 640,000); HEK-TIYL cells, TEAD-Gal4/YAP UAS-luciferase luminescence; AID 1259422; inhibition, % at 9.12 µM; in the data active = inhibition above about 32%;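 note: 0% = median of test compound wells and 100% = reference inhibitor wells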
FBW7 activator – human FBW7 E3 ligase activation, primary screen; Q969H0; AlphaScreen FBW7–phospho-cyclin E peptide binding, activator screen; normalized activity (activation), % at 26.1 µM; actives 0.13% (n = 650,000); AID 1259310; in the data active = normalized activity above about 1.9%;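 note: purified mutant Fbw7 with reduced substrate affinity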
Target sequence (Q969H0 whole entry, looked up): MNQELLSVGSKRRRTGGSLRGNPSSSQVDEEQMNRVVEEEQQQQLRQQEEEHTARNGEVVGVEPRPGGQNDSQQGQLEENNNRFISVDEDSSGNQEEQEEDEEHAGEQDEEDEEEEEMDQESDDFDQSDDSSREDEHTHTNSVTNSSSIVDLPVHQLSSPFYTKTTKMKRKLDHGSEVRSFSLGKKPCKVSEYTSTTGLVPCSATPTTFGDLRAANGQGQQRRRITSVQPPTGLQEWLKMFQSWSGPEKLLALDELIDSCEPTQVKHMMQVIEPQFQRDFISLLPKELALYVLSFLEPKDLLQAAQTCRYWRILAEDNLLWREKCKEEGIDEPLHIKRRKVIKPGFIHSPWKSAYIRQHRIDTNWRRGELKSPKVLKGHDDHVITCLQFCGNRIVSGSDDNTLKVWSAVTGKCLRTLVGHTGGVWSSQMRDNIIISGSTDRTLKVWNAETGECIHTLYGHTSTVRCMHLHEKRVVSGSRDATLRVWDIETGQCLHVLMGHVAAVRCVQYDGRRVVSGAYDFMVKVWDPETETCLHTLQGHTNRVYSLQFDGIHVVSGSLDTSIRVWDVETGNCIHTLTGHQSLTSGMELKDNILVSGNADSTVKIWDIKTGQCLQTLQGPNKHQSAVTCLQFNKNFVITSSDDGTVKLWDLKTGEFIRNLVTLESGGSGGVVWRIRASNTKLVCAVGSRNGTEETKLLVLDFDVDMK
MITF inh – inhibitors of human MITF; inhibition, % at 2.6 µM; actives 0.91% (n = 650,000); O75030; AlphaScreen MITF homodimerization, bead proximity signal; in the data active = inhibition above about 50%;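 note: 0% = vehicle wells with protein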
MITF confirm – confirmation of human MITF inhibitors; shares compounds with MITF inh; AID 1259372; actives 16% (n = 4,700); AlphaScreen MITF homodimerization, biotin/His-MITF beads; inhibition, % at 2.6 µM;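 active = inhibition above a cutoff derived from the DMSO control wells, cut at about 28% in these data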;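 note: 0% = MITF dimer wells with DMSO only; inhibitors lower the bead chemiluminescence by keeping MITF from dimerizing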
AlphaScreen intf2 – optically interferes with AlphaScreen signal. shares compounds with MITF inh. LysRS AlphaScreen counterscreen, signal interference, triplicate. inhibition, % at 2.6 µM. actives 7.6% (n = 4,700). AID 1259376;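 active = inhibition above a cutoff derived from the DMSO control wells, cut at about 30% in these data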
Starred values were filed as active, the others as inactive; . = no result shown.

SMILES	GPR151 activ	TEAD-YAP inh	FBW7 activator	MITF inh	others
O=C(c1ccc2cc[nH]c2c1)N1CCNCC1	-2.0	-0.2	0.0	-8.8
COc1cc(CN2CCN(S(=O)(=O)c3ccc(F)cc3)CC2)cc(OC)c1OC	1.7	6.4	0.0	51.5*	MITF confirm=-1.9;AlphaScreen intf2=6.7
COc1cccc(/C=C2\CN(C)C/C(=C\c3cccc(OC)c3)C2=O)c1	-0.2	7.1	0.1	-24.8
CCOc1cc(/C=N/NC(=O)c2cccnc2)cc(Br)c1O	-0.7	3.3	0.1	4.8
COc1ccc(CN2CCN(Cc3ccccc3Cl)CC2)c(OC)c1OC	-0.3	4.5	-0.1	54.3*	MITF confirm=14.0;AlphaScreen intf2=18.4
CCOc1ccccc1NC(=O)C1CCCN(c2c(CC)c(C)nc3ncnn23)C1 (stereo not given)	0.1	-1.1	0.0	-10.7
Fc1ccc(OCCN2CCNCC2)cc1	1.7	10.1	-0.2	60.4*	MITF confirm=-11.4;AlphaScreen intf2=-3.5
O=C(Nc1ccc(Oc2ccccc2)cc1)c1cnc(-c2cccs2)s1	0.6	-3.3	0.3	53.4*	MITF confirm=22.5;AlphaScreen intf2=-3.5
O=C(Nc1cc2c3c(c1)CCC(=O)N3CCC2)c1c(F)cccc1Cl	-0.4	13.5	0.0	-3.0
CCOc1cc(CN2CCN(Cc3ccc4c(c3)OCO4)CC2)ccc1OC	3.1	3.0	-0.1	31.0
COCCCNCCCCOc1ccc(C(C)C)c(C)c1	-0.4	6.6	-0.1	58.5*	MITF confirm=3.5;AlphaScreen intf2=15.1
COc1ccc([N+](=O)[O-])cc1NC(=O)CCS(=O)(=O)c1ccccc1	1.5	-1.2	0.6	-14.2
CCOc1ccc(CN2CCN(Cc3cccc(OC)c3OC)CC2)cc1	-1.3	-2.6	0.5	78.7*	MITF confirm=-3.4;AlphaScreen intf2=2.9
O=C(NCCNCc1cccs1)c1ccc(F)cc1	-0.8	6.9	0.2	55.3*	MITF confirm=-5.0;AlphaScreen intf2=17.4
COc1ccc(OC)c(NC(=O)C2CCCC2)c1	0.4	-3.0	24.9*	7.9
Nc1ccc(OCCOCCOc2ccc(N)cc2)cc1	-0.8	-5.9	-0.1	-8.6
CCC(Sc1ncccc1C(=O)O)C(=O)Nc1cccc(Cl)c1 (stereo not given)	-0.8	-4.2	0.0	6.8
COc1cc(-c2nc3cnccn3c2NCc2ccco2)ccc1O	2.6	8.3	0.4	8.2
COc1cc(/C=N/N=C2\CC3CCC2(C)C3(C)C)cc(OC)c1OC(C)=O (stereo not given)	2.5	-1.7	0.6	13.0
NNC(=O)C1CCCN(Cc2cccc(Oc3ccccc3)c2)C1 (stereo not given)	0.2	7.0	-0.1	53.8*	MITF confirm=-5.0;AlphaScreen intf2=-5.1
Cc1cccc2nc(CN3CCN(c4ccc(F)cc4)CC3)cn12	-1.2	0.8	-0.2	72.3*	MITF confirm=-14.1;AlphaScreen intf2=1.7
O=C(Cn1c(=O)oc2ccccc21)N1CCC(Cn2cnc3ccccc32)CC1	0.7	4.2	-0.3	53.3*	MITF confirm=11.1;AlphaScreen intf2=13.6
CC(=O)[C@H](CC(C)C)NC(=O)C(CC(C)C)NC(=O)[C@H](CC(C)C)NC(=O)OCc1ccccc1 (stereo not given in full)	0.6	.	0.0	4.9
COC(=O)c1c(NC(=S)Nc2ccccc2)sc(Cc2ccccc2)c1C	0.7	-3.7	0.1	6.5
O=[N+]([O-])c1cc2c(cc1/C=N/NC(=S)NC1CCCCC1)OCO2	-0.8	-16.8	0.3	1.6
SMILES	GPR151 activ	TEAD-YAP inh	FBW7 activator	MITF inh	others
COC(=O)c1ccc(NC(=O)CSc2nnc3[nH]c(=O)c(C)c(C)n23)cc1	-2.4	10.2	0.5	17.5
Cc1cc(C)nc(SCC(=O)NC(C)(C)C)n1	-0.3	-1.2	0.0	16.4
O=C1CCCN1CCn1cnc2c(Nc3ccc(N4CCOCC4)cc3)nc(Nc3ccc(N4CCOCC4)cc3)nc21	2.8	-2.7	0.3	20.6
Cc1onc(-c2ccccc2Cl)c1C(=O)NNC(N)=S	4.4	-6.0	0.1	-1.3
CN(Cc1ccccc1)S(=O)(=O)c1cc(C(=O)Nc2ccc(F)c(F)c2)ccc1F	4.4	43.7*	0.0	-6.0
Cc1cccc(CN2CCN(CCCc3ccccc3)CC2)c1	-1.8	2.6	0.0	68.9*	MITF confirm=-3.0;AlphaScreen intf2=2.0
COc1ccccc1CN1CCN(C(=O)c2ccccc2)CC1	-0.3	8.2	0.1	59.8*	MITF confirm=6.4;AlphaScreen intf2=6.8
CCOc1cc(CN2CCN(C3CCCC3)CC2)ccc1OC	1.2	5.8	0.0	53.5*	MITF confirm=-2.3;AlphaScreen intf2=-7.3
O=C(c1cccc(F)c1)N1CCN(Cc2cccc(F)c2)CC1	-1.1	-5.7	-0.2	56.8*	MITF confirm=6.0;AlphaScreen intf2=15.6
Cc1ccc(C(=O)C2CCN(C(=O)/C=C/C(=O)O)CC2)cc1	-0.4	4.8	0.4	10.8
O=C(/C=C/c1ccco1)NCCCNC(=O)/C=C/c1ccco1	-0.3	-6.3	0.2	27.3
CCCC(C)NC(=O)Cc1ccc(Br)cc1 (stereo not given)	1.0	-14.6	0.0	50.8*	MITF confirm=3.2;AlphaScreen intf2=8.8
CS(=O)(=O)c1ccccc1CN1CCC(N(CC2CC2)C(=O)c2cccnc2)CC1	0.6	-0.4	0.0	1.5
COc1cccc(CN2CCN(Cc3ccc(C(F)(F)F)cc3)CC2)c1	-0.4	-11.3	0.0	80.8*	MITF confirm=7.4;AlphaScreen intf2=12.6
CCOc1cccc(CN2CCCCCC2)c1O	0.0	-0.7	0.2	9.6
CCOC(=O)N1CCN(c2nnnn2-c2ccccc2)CC1	-1.4	4.3	0.9	7.0
O=C(Nc1nnc(-c2ccco2)o1)c1ccc([N+](=O)[O-])o1	-1.4	14.8	0.0	55.1*	MITF confirm=7.9;AlphaScreen intf2=15.2
CCC(c1nnc(SCC(=O)N(C)C)o1)N(C)C (stereo not given)	0.6	6.4	-0.3	80.8*	MITF confirm=7.3;AlphaScreen intf2=15.0
Cc1ccc(C(C)(C)C)c(OCCNCCN)c1	-0.8	-2.6	-0.2	79.8*	MITF confirm=3.0;AlphaScreen intf2=3.6
CCC1CCCCN1C(=O)c1sc2nc(C)nc(N3CCC(C)CC3)c2c1C (stereo not given)	0.8	-2.3	-0.1	-7.0
Cc1ccc(NC(=O)COC(=O)c2cc[n+]([O-])cc2)cc1C	2.7	-18.4	0.0	76.6*	MITF confirm=-5.2;AlphaScreen intf2=-7.3
Cc1cc(NC(=O)CN2CCN(c3ccc(F)cc3)CC2)no1	0.1	-0.9	0.1	54.1*	MITF confirm=3.6;AlphaScreen intf2=2.9
C[C@@H]1NC(=O)[C@H]2CN(S(=O)(=O)c3ccc4ccccc4c3)CCN2C1=O	3.2	0.9	0.2	-4.5
COc1ccc(CN2CCN(C(=O)c3ccccc3)CC2)c(OC)c1	0.0	15.0	-0.1	59.8*	MITF confirm=9.1;AlphaScreen intf2=9.3
c1ccc(OCCOCCN2CCNCC2)cc1	0.6	3.3	0.0	35.8
COc1ccc2[nH]c3c(=O)n(CCCCC(=O)NC(C)C)c(=S)[nH]c3c2c1	0.5	-0.3	0.6	8.7
CC(C)NC(=O)Cn1nc2c3ccccc3nc(C3CC3)n2c1=O	1.7	-1.0	0.1	3.5
